Records with an inconclusive call do not appear. The source made the active and inactive calls. Calls follow the shape of the dose curve; as a rule, active = well fitted cell-killing curve with a large enough effect; inconclusive = small, poorly fitted or top-dose-only effect, or effect the other way; inactive = no such curve, though single readings can be large or run the other way.

Experiment [1] is described as follows: Quantitative High-Throughput drug screen in 47 multiple myeloma cell lines against the NCATS MIPE library collection: XG6_PLB cell viability assay (AID 1919865). Also: nearly all actives have a fitted effect of over 40% in size. Also: potency is read from the fitted curve at half-maximal effect. The method in brief:
(§1)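 Inhibition of viability over 48 h was scored by ATP content (CellTiter-Glo) in 500-cell wells. Zero and full viability were defined by media-only and DMSO-only wells.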

A short description of experiment [2]: Quantitative High-Throughput drug screen in 47 multiple myeloma cell lines against the NCATS MIPE library collection: XG1_PLB cell viability assay (AID 1919866). Also: nearly all actives have a fitted effect of over 35% in size. Also: potency is read from the fitted curve at half-maximal effect. In a few lines: as §1
A short description of experiment [3]: Quantitative High-Throughput drug screen in 47 multiple myeloma cell lines against the NCATS MIPE library collection: PE2_PLB cell viability assay (AID 1919869). Also: nearly all actives have a fitted effect of over 35% in size. Also: potency is read from the fitted curve at half-maximal effect. The method in brief:
as §1

Experiment [4] is described as follows: Quantitative High-Throughput drug screen in 47 multiple myeloma cell lines against the NCATS MIPE library collection: KMS11_JCRBsus cell viability assay (AID 1919873). Also: nearly all actives have a fitted effect of over 50% in size. Also: potency is read from the fitted curve at half-maximal effect. In a few lines:
as §1

Experiment [5] can be described thus: Quantitative High-Throughput drug screen in 47 multiple myeloma cell lines against the NCATS MIPE library collection: OPM2_DSMZ cell viability assay (AID 1919872). Also: nearly all actives have a fitted effect of over 30% in size. Also: potency is read from the fitted curve at half-maximal effect. In a few lines: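 CellTiter-Glo ATP luminescence gave viability after 48 h compound treatment at 37C of 500 multiple myeloma cells per well. Normalisation used DMSO-only wells as 100% and media-only wells as 0% viability; primary qHTS of approved and investigational drugs.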

Experiment [6] is described as follows: Quantitative High-Throughput drug screen in 47 multiple myeloma cell lines against the NCATS MIPE library collection: PCM6_Riken cell viability assay (AID 1919870). Also: nearly all actives have a fitted effect of over 30% in size. The method in brief: as §1
The nature of experiment [7]: Quantitative High-Throughput drug screen in 47 multiple myeloma cell lines against the NCATS MIPE library collection: RPMI8226_ATCC cell viability assay (AID 1919871). Also: nearly all actives have a fitted effect of over 30% in size. Also: potency is read from the fitted curve at half-maximal effect. The method in brief:
as §1

Experiment [8] in a line: Quantitative High-Throughput drug screen in 47 multiple myeloma cell lines against the NCATS MIPE library collection: VP6_DJ cell viability assay (AID 1919867). Also: potency is read from the fitted curve at half-maximal effect; nearly all actives have a fitted effect of over 40% in size. In a few lines:
as §1

Experiment [9] in a line: Quantitative High-Throughput drug screen in 47 multiple myeloma cell lines against the NCATS MIPE library collection: UTMC2_PLB cell viability assay (AID 1919868). Also: nearly all actives have a fitted effect of over 55% in size. Also: potency is read from the fitted curve at half-maximal effect. In a few lines:
as §1

On to `Cc1nc(Nc2ncc(C(=O)Nc3c(C)cccc3Cl)s2)cc(N2CCN(CCO)CC2)n1`, for which the Potency is 0.0332 µM (active) in [1], 16.6 µM (active) in [2], 3.32 µM (active) in experiment [3] and 14.8 µM (active) in [4].

`COc1cc(OC)c(C(=O)CCCN2CCCC2)c(OC)c1`: the Potency result in experiment [1], in experiment [2], in experiment [3], in experiment [5] and in [4] was “inactive” each time.

In the case of `O=C(NCCO[N+](=O)[O-])c1cccnc1`, the Potency entry in experiment [1], in experiment [2], in experiment [3], in experiment [6] and in [5] was “inactive” throughout.

As to `CC(C)(S)[C@@H](N)C(=O)O`, the Potency result in experiment [1], in [2], in experiment [3], in experiment [7], in experiment [5] and in [4] was “inactive” in each case.

Take `N=C(N)c1ccc2cc(OC(=O)c3ccc(N=C(N)N)cc3)ccc2c1`: the Potency result in [2] and in experiment [6] was “inactive” throughout. For the same compound, the Potency was 5.26 µM (active) in [8], 10.5 µM (active) in [3] and 10.5 µM (active) in experiment [5].

As for `C[C@@H](N)C1CCC(C(=O)Nc2ccncc2)CC1` (some centres not stated), the Potency is 9.35 µM (active) in experiment [2], 6.62 µM (active) in [9] and 16.6 µM (active) in experiment [3]. The Potency entry in experiment [7] and in experiment [4] was “inactive” throughout.

Regarding `Nc1ncn([C@H]2C[C@H](O)[C@@H](CO)O2)c(=O)n1`, the values for the Potency in experiment [1], in [2] and in [4] were 0.833 µM (active), 0.264 µM (active) and 0.59 µM (active), respectively. Moreover, the Potency entry in experiment [7] was “inactive”.

Regarding `CCOC(=O)c1c(C)n(C)c2ccc(O)cc12`, the Potency entry in experiment [1], in experiment [3], in experiment [7], in [5] and in experiment [4] was “inactive” each time. In [2], the Potency is 6.62 µM (active).

Take `COc1cc2c(cc1OC)C1CC(=O)C(CC(C)C)CN1CC2` (configuration not stated): the Potency entry in [1], in [2], in [3] and in [4] was “inactive” throughout. Also, in [7], the Potency was 5.9 µM (active).

For `C=CCc1cc(OC)c(O)c(C(=O)NCCO)c1`, the Potency result in [1], in experiment [2], in [3], in experiment [5] and in experiment [4] was “inactive” throughout.

For the compound `O=C(NC(Cc1cc(=O)[nH]c2ccccc12)C(=O)O)c1ccc(Cl)cc1` (configuration not stated), the figures for the Potency in experiment [1] and in [2] were 26.4 µM (active) and 23.5 µM (active), respectively. Further, the Potency result in experiment [3], in experiment [5] and in experiment [4] was “inactive” each time.

As for `CC(C)c1ccc2oc3nc(N)c(C(=O)O)cc3c(=O)c2c1`, the Potency entry in experiment [1], in experiment [2], in experiment [3], in experiment [6], in experiment [7] and in [4] was “inactive” in each case.

As to `CC(C)[N+]1(C)[C@@H]2CC[C@H]1CC(OC(=O)C(CO)c1ccccc1)C2` (some centres not stated), the Potency result in [1], in experiment [3], in experiment [7] and in experiment [5] was “inactive” each time. For the same compound, the Potency was 14.8 µM (active) in experiment [8] and 7.43 µM (active) in experiment [4].

In the case of `Cc1ccc(S(=O)(=O)NC(=O)NN2CC3CCCC3C2)cc1` (configuration not stated), the Potency in experiment [1] was 20.9 µM (active); in experiment [2], 23.5 µM (active); in experiment [7], 23.5 µM (active); in experiment [4], 16.6 µM (active).

Turning to `CCC1=C(C)CN(C(=O)NCCc2ccc(S(=O)(=O)NC(=O)NC3CCC(C)CC3)cc2)C1=O` (configuration not stated), the Potency entry in [2], in experiment [3], in experiment [6], in experiment [7] and in experiment [4] was “inactive” each time.

On to `CCN(CCO)CCCC(C)Nc1ccnc2cc(Cl)ccc12` (configuration not stated), for which the Potency result in [2], in experiment [6], in experiment [7], in experiment [5] and in [4] was “inactive” in each case.

`CC1=C(C(=O)O)N2C(=O)[C@@H](NC(=O)[C@H](N)C3=CCC=CC3)[C@H]2SC1`: the Potency entry in experiment [2], in experiment [3], in experiment [7] and in experiment [4] was “inactive” each time.

As to `CC(=O)N1CCN(c2ccc(OC[C@H]3CO[C@](Cn4ccnc4)(c4ccc(Cl)cc4Cl)O3)cc2)CC1`, the Potency was 13.2 µM (active) in experiment [2], 14.8 µM (active) in [3], 18.7 µM (active) in experiment [5] and 18.7 µM (active) in experiment [4]. The Potency entry in experiment [9] was “inactive”.

Turning to `CCCS(=O)c1ccc2nc(NC(=O)OC)[nH]c2c1` (configuration not stated), the Potency in experiment [5] was 23.5 µM (active); in experiment [4], 18.7 µM (active).

These data come from PubChem BioAssay (NCATS).
